For eleven molecules, viability results are on record in PubChem BioAssay.

A number with no mark means an inactive call. Activity calls are given as the source filed them.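 Rule for the calls: active = normalized viability below 100% at a tested concentration; inactive = the rest.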

The nature of this test: ovarian cancer cell viability with rucaparib, profiling panel, oncology-focused library, rucaparib conditional (AID 1508598). Conditions: patient-derived ovarian cancer cells, CellTiter-Glo viability, 144 h; at 0.00488 µM; OCI-C5x cells; with rucaparib 10 µM; stronger effect = lower value; 100% = cells with rucaparib alone.
With `CC1(C)CNc2cc(NC(=O)c3cccnc3NCc3ccncc3)ccc21`, the viability is 112%.
As for `O=C(Nc1ccccc1-c1cn2c(CN3CCNCC3)csc2n1)c1cnc2ccccc2n1`, the figure is 106%; as for `Cc1cnc(NC(=O)Nc2cc(Br)c(C)cc2OC[C@@H]2CNCCO2)cn1`, 103%.
With `N#Cc1c(NC(=O)c2cccc3ccccc23)sc2c1CCCC2`, the viability is 113%.
`COc1ccc(-c2ccc3c(N4CCOC[C@@H]4C)nc(N4CCOC[C@@H]4C)nc3n2)cc1CO`: the viability was 124%.
As for `Nc1nc(Nc2ccc(S(N)(=O)=O)cc2)nn1C(=O)c1c(F)cccc1F`, the viability is 93.6% (active).
As for `Cc1ccc(F)c(NC(=O)Nc2ccc(-c3cccc4[nH]nc(N)c34)cc2)c1`, the figure is 119%.
Turning to `COc1ccc(-c2ccc3c(N4CCOCC4)nc(N4C[C@@H](C)O[C@@H](C)C4)nc3n2)cc1CO`, the viability was 112%.
Take `N#CCNC(=O)c1ccc(-c2ccnc(Nc3ccc(N4CCOCC4)cc3)n2)cc1`: the viability is 110%.
In the case of `COC(=O)c1ccc2c(C(=Nc3ccc(N(C)C(=O)CN4CCN(C)CC4)cc3)c3ccccc3)c(O)[nH]c2c1`, the viability was 114%.
As for `COc1cc2nccc(Oc3ccc(NC(=O)Nc4cc(C)on4)c(Cl)c3)c2cc1OC`, the figure is 107%.
